These results are taken from PubChem BioAssay AID651710 (Broad Institute, 2012).

Several values for one entry are separate records, joined by “and”; a condition that tells them apart may be missing. Equal values may be shown once. Out of some 360,000 compounds screened, about 1,600 (0.44%) were called active. For the sample, actives were picked, then their nearest neighbours and some compounds at random. A number with no mark means an inactive call.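 How the source made its calls: active means every replicate showing at least 50% inhibition; inconclusive means mean inhibition at least 50% but not in every replicate; inactive means the rest.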

The assay deals with DNA repair protein RAD52 homolog (Homo sapiens) (UniProt P43351). Nature of the assay: RAD52 DNA annealing inhibitors, primary screen, biochemical, FRET, single point, set 2 (AID 651710). The note with it: recombinant RAD52 DNA annealing, FRET fluorescence; at 18.7 µM; hits give high values.
DNA repair protein RAD52 homolog (Homo sapiens), sequence (P43351 whole entry, looked up): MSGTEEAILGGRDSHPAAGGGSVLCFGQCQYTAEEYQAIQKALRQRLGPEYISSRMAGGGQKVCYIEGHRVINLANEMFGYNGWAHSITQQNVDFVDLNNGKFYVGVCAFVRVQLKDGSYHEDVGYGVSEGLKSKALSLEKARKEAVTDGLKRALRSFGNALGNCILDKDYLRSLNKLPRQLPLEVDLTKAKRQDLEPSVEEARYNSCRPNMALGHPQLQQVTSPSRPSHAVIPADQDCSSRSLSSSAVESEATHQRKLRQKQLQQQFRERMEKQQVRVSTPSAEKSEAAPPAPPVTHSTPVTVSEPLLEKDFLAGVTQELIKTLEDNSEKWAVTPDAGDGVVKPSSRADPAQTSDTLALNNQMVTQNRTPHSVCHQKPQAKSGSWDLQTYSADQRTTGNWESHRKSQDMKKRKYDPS
By inhibition is commonly meant the relative decrease from the control value, in per cent. Take `CO[C@H]1CN(C)C(=O)c2ccc(NC(=O)c3cccc(F)c3)cc2OC[C@@H](C)N(C(C)=O)C[C@@H]1C`: the inhibition is 3.49%.

With `COCc1c(C(=O)OCC(=O)Nc2ccc(OC(F)F)cc2)oc2ccccc12`, the inhibition is -1.64%.

Regarding `C[C@@H](NC(=O)C[C@H]1C[C@@H]2c3cc(NC(=O)c4ccc5c(c4)OCO5)ccc3O[C@@H]2[C@@H](CO)O1)c1ccccc1`, the inhibition was 8.57%.

Regarding `COc1ccc(S(=O)(=O)N(C)CC(=O)N2CCCC2)cc1`, the inhibition was -9.04%.

Take `CN(C)C(=O)C[C@@H]1C[C@@H]2c3cc(NC(=O)C4CCOCC4)ccc3O[C@@H]2[C@@H](CO)O1`: the inhibition is -0.675%.

As for `CCS(=O)(=O)N1CCC2(CC1)CN[C@H](CO)c1c2c2ccc(OC)cc2n1C`, the inhibition is 5.49%.

Consider `Cc1cccc(NC(=O)NC2(C)CCS(=O)(=O)C2)c1` (stereo not given), for which the inhibition was -1.1%.

Turning to `CCCNC(=O)[C@@H]1[C@@H](CO)[C@@H]2Cn3c(cccc3=O)[C@H]1N2C(=O)C1CC1`, the inhibition is -0.051%.

With `CCN(CC)CCN(C(=O)c1ccc2c(c1)CCCC2)c1nc2c(OC)cccc2s1`, the inhibition is 53.9% (active).

Turning to `CCOCCCNC(=S)Nc1ccc2nc(N3CCN(CC)CC3)cc(C)c2c1`, the inhibition is 61% (active).

For `CCCNC(=O)C[C@H]1C[C@H]2c3cc(NC(=O)NC4CCCCC4)ccc3O[C@H]2[C@H](CO)O1`, the inhibition was 3.19%.

As for `COc1cccc(CNc2nc(NCc3ccccc3OC)nc3ccsc23)c1`, the inhibition was -11.5%.

Take `C[C@@H]1CCCCO[C@@H](CN(C)C)[C@@H](C)CN([C@H](C)CO)C(=O)c2cc(NC(=O)c3ccncc3)ccc2O1`: the inhibition was -19.4%.

Consider `CCCNC(=O)C[C@@H]1CC[C@@H]2[C@H](COc3ccc(NC(=O)C4CCOCC4)cc3C(=O)N2C)O1`, for which the inhibition is 8.28%.

In the case of `C#Cc1cc(N2CCN(C(=O)c3ccoc3)CC2)n2nc(-c3cccc(Cl)c3)cc2n1`, the inhibition was 10.8%.

In the case of `C[C@H](CO)N1C[C@H](C)[C@@H](CN(C)Cc2ccc(-c3ccccc3)cc2)Oc2ccc(NC(=O)CCCN(C)C)cc2CC1=O`, the inhibition was 94% (active).

Turning to `COc1ccc(C(=O)COC(=O)c2ccc([N+](=O)[O-])s2)cc1OC`, the inhibition is -8.04%.

On to `Cn1cnc(S(=O)(=O)N2CCCCN3[C@H](CO)[C@@H](c4ccc(-c5ccc(F)cc5)cc4)[C@@H]3C2)c1`, for which the inhibition was -27.5%.

With `Cc1ccc2c(c1)C1CN(C)CCC1N2C(=S)Nc1ccc(OC(F)F)cc1` (stereo not given), the inhibition was -9.14%.

As for `CCCNC(=O)N(C)C[C@H]1Oc2cc(C#CC(C)(C)O)ccc2S(=O)(=O)N([C@H](C)CO)C[C@@H]1C`, the inhibition is -3.15%.

Take `COc1ccc(NC(=O)N(C)C[C@@H]2Oc3c(NS(=O)(=O)c4ccc(OC)cc4)cccc3C(=O)N([C@H](C)CO)C[C@@H]2C)cc1`: the inhibition was -3.75%.

Turning to `Fc1ccc(-c2ccc(NCCN3CCOCC3)nn2)cc1`, the inhibition was -7.71%.

Turning to `Clc1ccccc1Nc1nc(NCc2cccs2)nc2ccsc12`, the inhibition is -19.9%.

In the case of `NCCCNC(=S)NCCCN(Cc1ccc(Cl)cc1)c1ccc(Br)cn1`, the inhibition is 95% (active).

On to `COc1ccc(S(=O)(=O)N2CC[C@@H]3[C@@H](CO)Nc4ccc(C#Cc5cccnc5)cc4[C@@H]32)cc1`, for which the inhibition is 0.847%.

Take `CO[C@@H]1CN(C)C(=O)c2cc(NC(=O)Nc3ccc4c(c3)OCO4)ccc2OC[C@@H](C)NC[C@@H]1C`: the inhibition was -75.6%.

With `C[C@H]1CN([C@@H](C)CO)C(=O)c2cccc(NC(=O)C3CCOCC3)c2O[C@@H]1CN(C)C(=O)Nc1cccc2ccccc12`, the inhibition was 6.23%.

For the compound `COc1ccc2[nH]c3c(C)c4cc[n+](C)cc4c(C)c3c2c1`, the inhibition is 94.3% (active).

On to `C[C@H]1CN([C@@H](C)CO)C(=O)Cc2cc(NC(=O)Nc3ccc(F)cc3)ccc2O[C@@H]1CN(C)C(=O)NC1CCCCC1`, for which the inhibition is -2.6%.

As for `O=C(/C=C/c1ccc(Cl)cc1)Nc1ccc(Br)cn1`, the inhibition was -0.893%.

Take `CO[C@H]1CN(C)C(=O)c2ccc(NC(=O)Nc3ccc(F)cc3)cc2OC[C@@H](C)NC[C@H]1C`: the inhibition was -5.12%.

With `COc1ccc(NC(=O)Nc2cccc3c2O[C@H](CN(C)C(=O)Nc2ccc(F)cc2)[C@@H](C)CN([C@@H](C)CO)C3=O)cc1`, the inhibition is -2.48%.

Regarding `C[C@@H]1CN([C@H](C)CO)C(=O)CCCn2cc(nn2)CO[C@H]1CN(C)C(=O)Nc1ccc(N2CCCCC2)cc1`, the inhibition is -12.3% and -1.13% and -23.2%.

Consider `COc1ccc(-c2nn(-c3ccccc3)cc2/C=C\C(=O)N2CCOCC2)cc1[N+](=O)[O-]`, for which the inhibition is -18.6%.

Take `CN(C)CC#Cc1ccc([C@H]2[C@H](CO)N3CCCCN(CC4CC4)C[C@@H]23)cc1`: the inhibition was 65.4% (active).

For the compound `CN(C)CCNC(=O)c1ccc(-c2cn3c(-c4ccc(Oc5ccccc5)cc4)cnc3cn2)cc1`, the inhibition was 85.7% (active).

`C[C@@H]1CN([C@H](C)CO)C(=O)Cc2cc(N(C)C)ccc2O[C@H]1CN(C)S(C)(=O)=O`: the inhibition was -4.07%.

As to `CN(C)CC(=O)Nc1ccc2c(c1)[C@@H]1C[C@H](CC(=O)NCc3ccc(-c4ccccc4)cc3)O[C@@H](CO)[C@@H]1O2`, the inhibition is 43.1%.

Turning to `N#Cc1cccc(-c2ccc(C3[C@H]4CNC[C@@H]3N4Cc3cncnc3)cc2)c1` (stereo not given in full), the inhibition was -10.4%.

As to `O=C(Cc1ccccc1)N1CC[C@@H]2[C@H](CO)Nc3ccc(-c4ccccc4)cc3[C@@H]21`, the inhibition was -10.7%.

Regarding `COc1ccccc1C#Cc1ccc([C@@H]2[C@H](CO)N3CCCCN(C(=O)C4CCCC4)C[C@@H]23)cc1`, the inhibition is 71% (active).

Regarding `COc1ccccc1C#Cc1ccc([C@H]2[C@H](CO)N3CCCCN(C(=O)C4CCC4)C[C@@H]23)cc1`, the inhibition was -21.5%.

As to `C[C@@H]1CN([C@H](C)CO)C(=O)c2cc(NS(=O)(=O)c3ccc(Cl)cc3)ccc2O[C@@H](C)CCCCO[C@H]1CN(C)Cc1ccccc1`, the inhibition was 64.2% (active).

Turning to `Cc1nc(N=C(N)N)nc2c(C)cccc12`, the inhibition was 81.9% (active).

Turning to `CC(=O)c1cccc(-c2cnc3c(NC=O)cc(-c4ccc(N5CCN(C)CC5)cc4)cn23)c1`, the inhibition is 73.8% (active).
